PubChem BioAssay (NCI)
This is part of a sample that, as a whole, favours compounds with a hit. Of some 83,000 tested, about 20% had one in any assay.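 A percent growth of 40 corresponds to 60% growth inhibition; 0 means no net growth; -100 means all cells died. Active threshold: below 10.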 Active and inactive are the calls of the source.

Each compound was assayed on SK-OV-3 ovarian (assay: NCI-60 one-dose screen, 48 h (100 = growth as untreated, 0 = no growth, -100 = all killed)). Conditions: 10 µM.

Compound | growth
O=C(/C=C/c1ccco1)c1nc2ccccc2n1Cc1ccc(Br)cc1 | 103% (inactive)
O=C(/C=C/c1ccco1)c1nc2ccccc2n1Cc1ccc(F)cc1 | 85.5% (inactive)
COc1cc2cc(C(=O)N3C[C@@H](CCl)c4c3cc(OC(=O)N3CCN(C)[C@@H]5CSSC[C@@H]53)c3ccccc43)[nH]c2c(OC)c1OC | -6.59% (active)
C#CC[Se]C(=O)c1ccc2n[se]nc2c1 | 95.4% (inactive)
O=C(/C=C/c1ccc(Cl)cc1Cl)c1nc2ccccc2n1Cc1ccc(F)cc1 | 103% (inactive)
O=C(/C=C/c1ccc(Cl)cc1)c1nc2ccccc2n1Cc1ccc(Br)cc1 | 94.7% (inactive)
CCOP(=O)(OCC)C(NC(C)=O)C(=O)SCCN (centres undefined) | 117% (inactive)
COc1cc2cc(C(=O)N3C[C@@H](CCl)c4c3cc(OC(=O)N3CCN(C)[C@@H]5CSSC[C@H]53)c3ccccc43)[nH]c2c(OC)c1OC | -26.3% (active)
COc1ccc2cc([C@H](C)C(=O)[Se]CCC#N)ccc2c1 | -70.6% (active)
CC12OOC(C)(OO1)C2CCC(=O)OCCNc1ccnc2cc(Cl)ccc12 (centres undefined) | 95.9% (inactive)
CC(C)N=C([Se])NC(=O)c1cccs1 | -17.3% (active)
Cc1ccc2[nH]c(=S)n(-c3ccc(F)cc3)c(=O)c2c1 | 122% (inactive)
CCOC(=O)C1=C(Nc2ccccc2)C(=O)OC12C(=O)Nc1ccccc12 (centres undefined) | 104% (inactive)
CC12CCC3(CCC(=O)NCCCNc4ccnc5cc(Cl)ccc45)[C@@](C)(OO[C@]3(C)O1)O2 | 13.1% (inactive)
